{
  "source": "PubChem BioAssay AID720517",
  "about": "(National Center for Advancing Translational Sciences (NCATS), 2013)",
  "note": "Results filed as inconclusive are left out. Activity calls are given as the source filed them. Calls follow the shape of the dose curve; as a rule, active = well fitted activation curve with a large enough effect; inconclusive = small, poorly fitted or top-dose-only effect; inactive = flat fitted curve, though single readings scatter.",
  "data": [
    {"assay": "qHTS for Inhibitors of Cell Surface uPA Generation: FP59 Counterscreen for Cherry-picked Compounds; also: 0% is about no effect", "conditions": "FP59 anthrax toxin cytotoxicity counterscreen, cells; series mostly up to 115 µM; activity (protection from FP59): at the top concentration", "values": [
      {"smiles": "COc1ccc(C2=NOC(CNC(N)=S)C2)cc1", "note": "(configuration not stated)", "activity (protection from FP59)": "-1.38% (inactive)"},
      {"smiles": "O=C(c1cc(COc2ccc(F)cc2Cl)on1)N1CCCCCC1", "activity (protection from FP59)": "-0.0358% (inactive)"},
      {"smiles": "CCOc1ccc(OCC)c(NC(=O)c2ccc(CNc3c(N4CCCC4)c(=O)c3=O)cc2)c1", "activity (protection from FP59)": "-1.24% (inactive)"},
      {"smiles": "O=C(/C=C/c1cccc(F)c1)Nc1cc(S(=O)(=O)N2CCOCC2)ccc1Cl", "activity (protection from FP59)": "-0.397% (inactive)"},
      {"smiles": "Cc1nc2nc(C)c(NS(=O)(=O)c3ccc(Cl)cc3)c(=O)n2[nH]1", "activity (protection from FP59)": "-1.36% (inactive)"},
      {"smiles": "COc1cc(CCC(=O)OCC(=O)Nc2ccc(C)cc2Br)cc(OC)c1OC", "activity (protection from FP59)": "-1.45% (inactive)"},
      {"smiles": "O=S(=O)(NCC(c1cccnc1)N1CCOCC1)c1ccccc1", "note": "(configuration not stated)", "activity (protection from FP59)": "-1.32% (inactive)"},
      {"smiles": "CCCCN(C(=O)c1cnccn1)c1c(N)n(CCC)c(=O)[nH]c1=O", "activity (protection from FP59)": "-1.49% (inactive)"},
      {"smiles": "COC(=O)CCNS(=O)(=O)c1ccc2nsnc2c1", "activity (protection from FP59)": "-1.4% (inactive)"},
      {"smiles": "O=C1CCCc2ccccc2N1Cc1ccc(F)cc1", "activity (protection from FP59)": "-1.29% (inactive)"},
      {"smiles": "O=C1CCCC/C1=C\\Nc1ccc(S(=O)(=O)Nc2cnc3ccccc3n2)cc1", "activity (protection from FP59)": "-1.53% (inactive)"},
      {"smiles": "O=C(N/N=C/c1cccs1)c1ccco1", "activity (protection from FP59)": "-1.33% (inactive)"},
      {"smiles": "COC(=O)/C(C#N)=C\\c1c(OC)[nH]c2ccccc12", "activity (protection from FP59)": "-1.49% (inactive)"},
      {"smiles": "CC1Cc2nc(SCC(=O)Nc3ccc4c(c3)OCO4)n(-c3ccc(F)cc3)c(=O)c2S1", "note": "(configuration not stated)", "activity (protection from FP59)": "-1.41% (inactive)"},
      {"smiles": "C/C(=N\\NC(=O)c1cccc([N+](=O)[O-])c1)c1cccnc1", "activity (protection from FP59)": "-1.46% (inactive)"},
      {"smiles": "COc1ccc(N(C(C)C(=O)NN=C2CCCC2)S(C)(=O)=O)cc1", "note": "(configuration not stated)", "activity (protection from FP59)": "-1.4% (inactive)"},
      {"smiles": "Cc1nc2ccc(Br)cn2c1C(=O)N/N=C\\c1ccccc1Cl", "activity (protection from FP59)": "-1.29% (inactive)"},
      {"smiles": "CC1(C)CC(=O)C=C(c2ccc3ccccc3c2)C1", "activity (protection from FP59)": "0.0857% (inactive)"},
      {"smiles": "CCOc1ccc(/C=N/NC(=S)Nc2c(C)cccc2C)cc1", "activity (protection from FP59)": "-1.17% (inactive)"},
      {"smiles": "COc1cc(N/C(N)=N/c2nc(C)cc(C)n2)cc(OC)c1", "activity (protection from FP59)": "-1.6% (inactive)"},
      {"smiles": "Nc1ccc(S(=O)(=O)c2ccccc2)nc1", "activity (protection from FP59)": "-1.36% (inactive)"},
      {"smiles": "COc1ccccc1N1CCN(C(=O)CCC(=O)N2CCN(c3ccc(F)cc3)CC2)CC1", "activity (protection from FP59)": "-1.52% (inactive)"}
    ]}
  ]
}
